# Bioassay records deposited in PubChem BioAssay by National Center for Advancing Translational Sciences (NCATS).
# Compounds with a hit are over-represented: about 3.4% of the library has one in this group of screens.
# PLK1 PBD inh: blocks phosphopeptide binding to human PLK1 polo-box domain; P53350; Plk1 PBD binding of FITC phosphopeptide, fluorescence polarization; Potency, µM, for inactives: max response, negative = inhibition, hits mostly inhibitors; 360,000 tested, 2.8% active; AID 720504; also: series mostly up to about 57 µM; % is scaled to controls: 0 for no effect and ±100 for the full control effect; nearly all actives have a fitted effect of over 65% in size
# VDR inh: inhibitors of human vitamin D receptor; 400,000 tested, 0.93% active; P11473; VDR-SRC2-3 peptide fluorescence polarization, 2 h; Potency, µM, inactives show max response, negative = inhibition, usual class: inhibitors; AID 504847; also: % is scaled to controls: 0 for no effect and ±100 for the full control effect
#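 After 23 nl compound addition and a short centrifugation, plates sat for 2 hours at ambient temperature; polarization of fluorescence then indicated loss of VDR binding to peptide SRC2-3.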
# Mito fusion yeast: blocks mitochondrial division or promotes mitochondrial fusion | S. cerevisiae fusion-defective mutant growth rescue, CellTiterGlo 48 h | Potency, µM (titrated, usually from 46.1 µM), inactives show at the top dose growth rescue (activation), usual class: activators | 320,000 tested, 0.23% active | AID 485298; also: % of control where 0% means no effect; nearly all actives have a fitted effect of over 45% in size
#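 Luminescent cell viability in 1536-well qHTS format served as the measure of rescued growth in ts fusion-mutant S. cerevisiae cultured on non-fermentable YPEG for 48 hours at 37C.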
# GLS inh: glutaminase GLS (human) inhibition. O94925. GLS enzymatic activity, qHTS titration. Potency, µM (titrated, usually from 45.5 µM), for inactives: at the top dose activity change, negative = inhibition, hits mostly inhibitors. 410,000 tested, 0.21% active; also: % is scaled to controls: 0 for no effect and ±100 for the full control effect
#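 hKGA in 45 mM KH2PO4 pH 8.2, 0.02% Tween-20 with pin-transferred compounds; 1 mM L-glutamine (stock) plus glutamate oxidase/HRP/Amplex Red coupling added. Fluorescence read initially and after 30 min at RT.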
# PKM2 act: activators of human pyruvate kinase M2. P14618. purified PKM2, Kinase-Glo ATP luminescence, activation; response scale: 0% is enzyme alone, no compound. Potency, µM (doses to about 57.5 µM), for the others: top-dose activation, most hits filed as activators. 260,000 tested, 0.34% active. AID 1631; also: % is scaled to controls: 0 for no effect and ±100 for the full control effect; nearly all actives have a fitted effect of over 55% in size
# Target sequence (P14618 whole entry, looked up): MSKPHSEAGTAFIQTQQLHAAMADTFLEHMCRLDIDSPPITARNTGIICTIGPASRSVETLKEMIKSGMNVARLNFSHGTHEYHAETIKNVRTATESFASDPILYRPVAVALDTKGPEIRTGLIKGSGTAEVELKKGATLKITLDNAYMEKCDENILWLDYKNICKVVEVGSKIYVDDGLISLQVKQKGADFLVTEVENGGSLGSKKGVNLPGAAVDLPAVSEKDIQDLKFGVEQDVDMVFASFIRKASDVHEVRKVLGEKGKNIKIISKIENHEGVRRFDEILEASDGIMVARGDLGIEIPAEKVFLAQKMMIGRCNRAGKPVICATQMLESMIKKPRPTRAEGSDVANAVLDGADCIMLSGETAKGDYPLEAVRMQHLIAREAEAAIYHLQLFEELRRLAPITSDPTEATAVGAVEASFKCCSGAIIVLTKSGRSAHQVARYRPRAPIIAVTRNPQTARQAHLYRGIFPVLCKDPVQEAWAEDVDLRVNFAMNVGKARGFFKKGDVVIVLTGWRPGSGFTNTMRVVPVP
#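 Purified hPK-M2 (>95% pure) converted ADP (0.1 mM final) to ATP with 0.5 mM PEP in 50 mM imidazole pH7.2, KCl, MgCl2, Tween 20, BSA; 1 h at room temperature. ATP detected by Kinase-Glo luminescence.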
# GCN5L2 inh: inhibitors of human GCN5L2 histone acetyltransferase. Q92830. GCN5L2 HAT assay, ThioGlo1 CoA-SH fluorescence. Potency, µM (series often up to 58.9 µM), for the others: top-dose activity change, negative = inhibition, actives largely listed as inhibitors. 390,000 tested, 0.21% active. AID 504327; also: % is scaled to controls: 0 for no effect and ±100 for the full control effect
#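 Titration-based screen in which CoA formation is detected via maleimide probe ThioGlo1 (50uM) turning fluorescent on thiol reaction; substrates H3(1-25) 75uM and acetyl-CoA 70uM, GCN5L2 20nM, 20 min incubation at room temperature.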
# Active calls of the source: *; ? = inconclusive; . = not tested or not shown; ! = repeats disagree; [ ] = another dose, or the depositor's remark. Calls follow the shape of the dose curve; as a rule, active = well fitted curve in the direction sought with a large enough effect; inconclusive = small, poorly fitted or top-dose-only effect, or another doubt; inactive = no such curve, though single readings can be large; an effect the other way counts as inactive or inconclusive. Potency is read from the fitted curve at half-maximal effect.
SMILES,PLK1 PBD inh,VDR inh,Mito fusion yeast,GLS inh,PKM2 act,GCN5L2 inh
CCOc1ccc(NC(=O)Cn2nnc(-c3nc(-c4ccncc4)no3)c2N)cc1,.,-3%,.,0%,.,1%
O=c1c2c([nH]n1-c1ccccc1)C[C@@H](C1CCCCC1)O[C@H]2c1ccc(F)cc1,?,.,.,22%,.,.
Cc1cc(C)cc(NS(=O)(=O)c2ccc3oc(=O)ccc3c2)c1,-5%,4%,9%,0%,?,-2%[0.501 µM]
CC(=O)c1ccc(NC(=S)Nc2cccc3cnccc23)cc1,30µM*,?,-1%,30%,12%,-12%
CO/N=C/c1ccc(Oc2ccc(C)cc2)c([N+](=O)[O-])c1,12µM*,28µM*,-1%,?,-4%,-12%
O=C(Nc1ccc2c(c1)CCCN2C(=O)c1cccs1)c1ccccc1,21µM*,-24%,15%,40%,4%[0.46 µM],-5%
CC(=O)N1CCN(c2ccc(NCc3ccc(-c4ccc(Br)cc4)o3)cc2)CC1,.,79µM*,.,5%,.,-8%
CC1CCc2cc(F)cc3c2N1C(=O)C(C(=O)Nc1cnccn1)C3=O (stereo not drawn),.,-8%,.,.,.,.
Cc1ccc(C(=O)N[C@@H](C)CN2C3=NC[C@H](C(C)C)N3C[C@H]2Cc2ccc(O)cc2)cc1Br,27µM*,-28%,2%,13%,-1%,-19%
Cc1ccccc1NC(=O)c1nc(S(C)(=O)=O)ncc1Cl,?,40µM*,-23%,-1%,1%[11.5 µM],-1%
CCOC(=O)CSc1nnc(-c2ccccc2)c(-c2ccccc2)n1,-25%,6%,-11%,20%,.,-7%
Cc1nnc(NC(=O)CSc2nnc(CCc3nc4ccccc4[nH]3)n2C)s1,-16%,16%,-2%,-3%,-8%,-2%
Cc1cc(F)ccc1S(=O)(=O)Nc1ncnc2sc3c(c12)CCC3,17µM*,-7%,?,0%,-3%,-4%
CCOC(=O)C1CCN(C(=O)Cn2nc(CC)n3cccc3c2=O)CC1,27µM*,?,8%,25%,0%[0.46 µM],2%
Cc1cccc(NC(=O)/C(C#N)=C/c2ccc(Cl)cc2)n1,-13%,-14%,-14%,4%,.,-1%
Nc1nc(O)c(Sc2ccccc2[N+](=O)[O-])c(=O)[nH]1,12µM*,-10%,2%,-11%,.,-19%
COc1ccc(-c2cc(=O)oc3c(O)c(O)ccc23)cc1,-10%,1%,2%,4.5µM*,.,-2%
CCc1ccc(N(C(=O)c2csnn2)C(C(=O)NC(C)(C)C)c2ccncc2)cc1 (stereo not drawn),-3%,-8%,-1%,-5%,-5%,-2%
CCOC1=C2[C@H](c3ccccc3F)N(S(=O)(=O)c3ccc(C)cc3)C[C@H]2n2c(=O)n(-c3ccccc3)c(=O)n2C1,-1%,.,.,-17%,.,.
Cc1ccc(C(=O)Nc2sc3c(c2C(=O)O)CCCC3)o1,-7%,-26%,-1%,-4%,-13%,-11%
COc1ccc(OC)c(-c2nc(C(N)=O)c3[nH]c(=O)n(-c4ccc(F)cc4)c3n2)c1,4%,-23%,3%,-4%,-1%,0%
CCOC(=O)c1c(-c2ccc(F)cc2)csc1NC(=O)C1CC=CCC1C(=O)O (stereo not drawn),24µM*,?,-6%,-10%,-1%,-4%
Cc1cc(=O)nc2c3ccccc3n(CC(=O)NCCCN3CCOCC3)n12,19µM*,?,2%,-1%,.,-3%
CC(C)(C)[C@H](NC(=O)c1ccc(N)c(Cl)c1)C(=O)N1CCC[C@H]1C(=O)N[C@H](C#N)CC(=O)O,.,.,.,-3%,.,.
OC[C@@H]1CN(Cc2ccc3c(c2)OCO3)C[C@H](n2cnc3c(N4CCCC4)ncnc32)O1,-6%,.,.,7%,.,.
SMILES,PLK1 PBD inh,VDR inh,Mito fusion yeast,GLS inh,PKM2 act,GCN5L2 inh
CN(C)C(=O)c1ccc(-c2nc(Nc3ccccc3)c3ccccc3n2)cc1,.,40µM*,.,.,.,?
Cn1c(-c2ccccc2)c(C#Cc2ccc(N)cc2)c2ccccc21,-6%,-9%,.,9%,.,1%
Nc1[nH]c(=O)nc2c1ncn2C1OC(CO)C(O)C1O (stereo not drawn),.,-4%,.,.,.,.
Cc1oc(-c2ccccc2F)nc1CSCC(=O)NCc1ccccc1,.,-9%,.,-3%,.,0%
COC(=O)c1ccc(-c2noc(CN3CCCCC3c3nccn3C)n2)cc1 (stereo not drawn),-11%,8%,-4%,6%,8%,-5%
CC1CCCC(C)N1C(=O)COC(=O)CSc1ccc([N+](=O)[O-])cc1 (stereo not drawn),19µM*,-30%,4%,2%,.,-11%
CCOC(=O)c1c(NC(=O)C2CCCO2)sc(C(=O)OC(C)(C)C)c1C (stereo not drawn),6µM*,?,1%,-16%,-9%,2%
COc1cccc(C(=O)N2CCN(Cc3cn[nH]c3-c3ccc(F)cc3F)CC2)c1,30µM*,?,3%,3%,0%,-13%
CCN(c1ccccc1)c1cc(C)nc2nc(C)nn12,-4%,-1%,-1%,-2%,0%,-2%
CCCc1cc(C(N)=O)c(NC(=O)C2CCCO2)s1 (stereo not drawn),11µM*,-28%,4%,-10%,-9%,-18%
CCc1cc(=O)oc2c3c(cc(OCC(=O)NCCCC(=O)O)c12)OC(C)(C)CC3,-9%,-12%,20%,0%,.,10µM*
Cn1c(=O)oc2cc(S(=O)(=O)Nc3ccc4c(c3)OCO4)ccc21,2%,-8%,2%,13%,7.9µM*,1%
COc1cccc(NC(=O)CN(c2ccc([N+](=O)[O-])cc2)S(=O)(=O)c2ccccc2)c1,0%,0%,6%,5%,4µM*,-7%
COc1cc(/C=C/C(=O)c2c(O)cc(C)oc2=O)cc(OC)c1O,-2%,22µM*!,2%,1%,12%,0%
CC(=O)OCC1=C(C(=O)O)N2C(=O)C(NC(=O)c3ccc(COc4cccc(Cl)c4Cl)o3)C2SC1 (stereo not drawn),?,25µM*,-3%,-18%,6%,?
O=C(NCc1ccco1)c1ccc2sc([C@H]3C[C@H](O)[C@@H](CO)O3)nc2c1,-11%,.,.,2%,.,.
c1ccc(Cn2nnc3c(N4CCCC4)ncnc32)cc1,-16%,28%,4%,-9%,16µM*,-5%
COCCn1c(=NC(=O)CSCC(=O)Nc2cc(C)on2)sc2cc(C(=O)OC)ccc21,27µM*,-19%,-3%,17%,6%,-1%
COc1cc(/C=C2\C(=N)N3N=C(S(C)(=O)=O)SC3=NC2=O)ccc1OC(=O)c1ccco1,?,79µM*,-16%,5%,.,-18%
